Hits are enriched below; roughly 9.4% of the tested compounds scored in any of these assays.
SMN2 splice enh – SMN2 splice variant enhancement; 210,000 tested, 2.8% active; Potency, µM (doses to about 46.1 µM), for inactives: at the top dose activity change, positive = activation, hits mostly activators; HEK293 SMN2-luciferase splicing reporter, luminescence, 30-36 h; AID 1458; also: % of control where 0% means no effect; nearly all actives have a fitted effect of over 55% in size
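HEK293 cells carry an SMN2 […]–luciferase reporter in which exon 7 inclusion puts luciferase in frame. Cells were plated 10-12 h before compound addition, then incubated 30-36 h at 37C. ONE-Glo luminescence was read; sodium butyrate at 4.5 mM final served as control.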
Rab9 promoter act – activators of Rab9 promoter; Huh7 Rab9 promoter-luciferase reporter, luminescence, 24 h; Potency, µM (doses to about 9.22 µM), for the others: at the top dose activation, negative = inhibition, usual class: activators; 320,000 tested, 2.8% active; AID 485297; also: % of control where 0% means no effect; nearly all actives have a fitted effect of over 60% in size
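Stable Rab9-luc Huh7, 1500 cells/well, 2 h settle; cmpd in DMSO, 24 h, 37 °C/5% CO2; luciferase reagent 10 min RT; luminescence.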
ELG1 genotox – genotoxicity induction in ELG1-luciferase HEK293T cells; HEK293T ELG1-luciferase reporter, luminescence, 16 h; Potency, µM (titrated, usually from 46 µM), without a hit: top-dose activity change, positive = activation, hits mostly activators; 330,000 tested, 1.3% active; AID 504466; also: % of control where 0% means no effect; nearly all actives have a fitted effect of over 60% in size
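16 hr compound incubation (37 °C, 5% CO2) of HEK293T cells carrying luciferase-tagged ELG1; luciferase then measured by ONE-Glo luminescence after 30 min at RT.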
ELG1 repair inh – ELG1-dependent DNA repair inhibition. AID 504467. HEK293T ELG1-luciferase reporter, luminescence, 16 h; DNA damage induced by 5-fluorouridine. Potency, µM (doses to about 46.1 µM), without a hit: at the top dose activity change, negative = inhibition, usual class: inhibitors. 330,000 tested, 2.3% active; also: % is scaled to controls: 0 for no effect and ±100 for the full control effect; nearly all actives have a fitted effect of over 55% in size
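Reporter activity after DNA damage by 5-fluorouridine is monitored. Compound-treated cells incubate 16 hr at 37 °C, then ONE-Glo is added for 30 min before luminescence reading.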
NPC1 prom act – activates the NPC1 promoter; 320,000 tested, 2.4% active; Potency, µM (top dose mostly 9.22 µM), for the others: at the top dose activation, most hits filed as activators; Huh7 NPC1 promoter luciferase reporter, 24 h; AID 485313; also: % of control where 0% means no effect; nearly all actives have a fitted effect of over 60% in size
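Luminescence from an NPC1 promoter-driven luciferase reporter in stably transfected Huh7 cells was measured after 24 h compound treatment at 37 °C, followed by 10 min ambient incubation with luciferase detection reagent.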
FLuc counter – counter-screen for miR-21 project: firefly luciferase inhibitors or activators. purified FLuc, Km substrates, luminescence inhibition. Potency, µM (titrated, usually from 57.5 µM), for the others: at the top dose activity change, negative = inhibition, actives largely listed as inhibitors. 360,000 tested, 6.9% active;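 also: plate controls were vehicle for no effect and reference inhibitor for full effect; nearly all actives have a fitted effect of over 55% in size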
Target sequence (P08659 whole entry, looked up): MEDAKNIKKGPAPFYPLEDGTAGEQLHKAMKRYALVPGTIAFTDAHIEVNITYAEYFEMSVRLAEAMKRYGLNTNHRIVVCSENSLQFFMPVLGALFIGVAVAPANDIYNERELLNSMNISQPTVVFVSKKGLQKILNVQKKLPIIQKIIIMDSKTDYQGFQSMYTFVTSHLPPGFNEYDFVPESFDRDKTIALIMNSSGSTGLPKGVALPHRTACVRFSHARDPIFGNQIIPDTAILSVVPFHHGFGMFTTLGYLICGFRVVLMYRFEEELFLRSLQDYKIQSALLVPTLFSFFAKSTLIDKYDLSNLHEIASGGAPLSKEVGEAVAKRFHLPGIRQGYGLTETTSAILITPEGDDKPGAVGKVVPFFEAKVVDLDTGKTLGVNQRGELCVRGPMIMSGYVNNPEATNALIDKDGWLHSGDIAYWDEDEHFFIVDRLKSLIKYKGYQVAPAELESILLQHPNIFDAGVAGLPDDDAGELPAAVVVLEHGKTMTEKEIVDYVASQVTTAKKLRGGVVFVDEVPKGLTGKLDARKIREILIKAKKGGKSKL
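Biochemical qHTS of compounds, final roughly 60 µM downward over six points, against 10 nM purified firefly luciferase using Km concentrations of substrates (10 uM D-luciferin, 10 uM ATP) in Tris acetate pH 7.5 buffer; luminescence output.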
Active calls of the source: *; ? = inconclusive; . = no result shown; [ ] = dose if it differs, or a comment. Calls follow the shape of the dose curve; as a rule, active = well fitted curve in the direction sought with a large enough effect; inconclusive = small, poorly fitted or top-dose-only effect, or another doubt; inactive = no such curve, though single readings can be large; an effect the other way counts as inactive or inconclusive. Potency is read from the fitted curve at half-maximal effect.

SMILES | SMN2 splice enh | Rab9 promoter act | ELG1 genotox | ELG1 repair inh | NPC1 prom act | FLuc counter
CCOc1ccc(-c2nnc(-c3ccccc3)o2)cc1 | 0.56µM* | 0.71µM* | ? | ? | 1.6µM* | 1.1µM*
COc1cccc(C(=O)Nc2ccc(C3CC3(Cl)Cl)cc2)c1 (stereo not drawn) | 13µM* | 1.1µM* | ? | ? | 2.2µM* | 2.7µM*
COc1ccc(-n2nc3cc(C)c(NC(=O)c4ccc(-c5ccc(Cl)cc5)o4)cc3n2)cc1 | 2% | . | . | . | . | -16%
CCC(NC(=O)c1cc(COc2c(F)cccc2F)on1)c1ccncc1 (stereo not drawn) | . | -1% | -3% | ? | 9% | -3%
CCOc1ccc(C(=O)NCC(=O)OCc2c(F)cccc2Cl)cc1 | -1% | -1% | 0% | 1% | 0% | ?
O=C(COC(=O)c1ccc(Br)o1)Nc1nc2ccccc2s1 | -2% | 14% | 1% | 14% | 0% | -17%
CC(C)(C)C(=O)OC/C(N)=N/OC(=O)c1ccc(Cl)c(Cl)c1 | . | 0% | -3% | -10% | 0% | ?
O=C(Nc1ccccc1)Nc1ccc(C(=O)N2CCCC2)cc1 | 6.3µM* | 0.35µM* | ? | ? | 0.56µM* | 2.4µM*
COc1ccc(Cl)cc1NC(=O)CN(C)C(=O)c1n[nH]c2ccccc12 | . | -6% | -16% | 8.2µM* | 0% | 1%
CCc1cccc(C)c1NC(=O)C1CCN(S(=O)(=O)c2c(C)noc2/C=C/c2c(C)cc(C)cc2C)CC1 | . | . | . | . | . | 2%
N#CC(C(=S)Nc1ccccc1)c1nc2ccccc2[nH]1 (stereo not drawn) | . | 2% | -9% | 13µM* | 3% | -6%
Cc1c(C(=O)Nc2cccc(C(F)(F)F)c2)oc2ccc(S(=O)(=O)N3CCOCC3)cc12 | -27% | -15% | -11% | ? | -12% | 1%
C=CCc1cccc2cc(C(=O)Nc3cccc(C(=O)O)c3)c(=O)oc12 | . | ? | 9% | ? | ? | 12µM*
COc1nc(-c2ccccc2)ccc1-c1noc(C)n1 | 14% | . | . | . | . | ?
COc1ccccc1/C=C1\Oc2cc(OC(=O)N3CCOCC3)ccc2C1=O | . | 14% | 4% | 35% | 19% | 11µM*
Oc1ccc2ccccc2c1CNc1ccc(Br)cc1 | . | -5% | 3% | 10% | -3% | -7%
CCOC(=O)c1c(-c2ccc(C)s2)csc1NC(=O)c1cccs1 | -11% | 3% | 1% | ? | 0% | -8%
O/N=C/c1ccc(OCC(O)COc2ccc(/C=N/O)cc2)cc1 | -9% | 2% | -1% | -4% | 1% | 15µM*
CSc1cccc(-c2nnc(NC(=O)c3cccc(N4C(=O)CCC4=O)c3)o2)c1 | . | -3% | -10% | 1% | 0% | 27µM*
COc1ccc(CCCNC(=O)C2CCC(=O)N(Cc3ccccc3F)C2)cc1 (stereo not drawn) | . | 0% | 0% | 20% | 3% | -6%
O=C(NNC(=S)NC(=O)c1ccco1)c1ccc(NC(=O)c2ccccc2)cc1 | -27% | -6% | -6% | 15µM* | -1% | ?
Cn1c(NC(=O)c2cc(-c3ccc4c(c3)OCO4)nc3ccccc23)cc(=O)n(C)c1=O | 10µM* | 20% | ? | ? | 30% | 2.1µM*
Cc1ccc(C(=O)Nc2ccc(SC(F)F)cc2)s1 | 7.1µM* | 1.3µM* | ? | ? | 2.8µM* | 6.7µM*
CCc1ccc(C(=O)COC(=O)CNC(=O)CNS(=O)(=O)c2ccccc2)cc1 | . | 3% | 1% | 22% | 1% | 19µM*
CCOCC(=O)Nc1ccc2c(c1)OCCO2 | ? | 3.2µM* | ? | ? | ? | ?
SMILES | SMN2 splice enh | Rab9 promoter act | ELG1 genotox | ELG1 repair inh | NPC1 prom act | FLuc counter
CCc1ccc(C2=NN(S(C)(=O)=O)C(c3cccs3)C2)cc1 (stereo not drawn) | 10µM* | 1.6µM* | 3.3µM* | ? | 1µM* | 2.4µM*
O=C(c1cc(COc2c(F)cccc2F)on1)N1CCC(c2ccncc2)CC1 | . | -31% | -7% | ? | -32% | -3%
CCOC(=O)Cc1csc(NC(=O)COc2ccc3ccccc3c2)n1 | -7% | -6% | 0% | 1% | 1% | 13µM*
CCC(C)C(=O)N1CCc2cc(-c3csc(N)n3)ccc21 (stereo not drawn) | 11µM* | 1.4µM* | 5.8µM* | ? | 2.5µM* | 5.4µM*
O=C(COc1ccc2ccccc2c1)Nc1ccncc1 | . | -12% | -2% | 7% | 2% | 9.5µM*
CC(=O)Nc1ccc(/C(C)=N/Nc2nc(Nc3cccc4ccccc34)nc(N3CCOCC3)n2)cc1 | -28% | -4% | -12% | 7.3µM* | -5% | ?
Cc1ccc(C(=O)Nc2ccccc2Cl)cc1 | . | 1.6µM* | ? | ? | 3.2µM* | 6.7µM*
O=[N+]([O-])c1ccccc1-c1nc(-c2ccc(Br)o2)no1 | 17%[1.84 µM] | 2.8µM* | ? | ? | 3.2µM* | 3µM*
c1ccc(C(c2cccc3c2ccc2ccccc23)[C@H](c2ccccc2)c2cccc3c2ccc2ccccc23)cc1 (stereo partly drawn) | -1%[9.22 µM] | . | . | . | . | .
CC(C)(C)c1ccc(C(=O)Nc2cccc3c(=O)[nH][nH]c(=O)c23)cc1 | -56% | ? | ? | ? | 21% | 0.85µM*
Cc1ccc(NC(=O)/C=C/c2ccc3c(c2)OCO3)nc1 | 2.8µM* | 2.5µM* | ? | ? | 2.5µM* | 2.1µM*
Cc1cc(/C=C2\SC(N)=NC2=O)c(C)n1-c1ccc(F)cc1 | . | 19% | 10% | ? | 19% | 0.85µM*
CC(NC(=O)Nc1ccc2c(c1)OCO2)C1CCCO1 (stereo not drawn) | ? | ? | 13% | ? | ? | 17µM*
CCOc1ccc(C2C(=O)N(C3CCCCC3)CC(=O)N2Cc2ccccc2OC)cc1OC (stereo not drawn) | . | . | . | . | . | -8%
O=C(NCCc1csc(-c2cccnc2)n1)c1c(F)cccc1F | . | 1% | -10% | 0% | -3% | ?
CSc1nc2ccc(NC(=O)CSc3nnc(N)s3)cc2s1 | 9% | 15% | ? | ? | 9% | 21µM*
Cc1ccc(C)c(NC(=O)C2CCN(S(=O)(=O)c3c(C)noc3/C=C/c3cccs3)CC2)c1 | 3% | . | . | . | . | -9%
Cc1ccc(-c2onc3ccc(C4(C)OCCO4)cc23)cc1 | -9% | -2% | 6% | -1% | 0% | -2%
COc1ccc2nc(C)cc(Nc3ccccc3O)c2c1 | . | -10% | -7% | 5% | 1% | -1%
COc1nccnc1NS(=O)(=O)c1ccc(N=Cc2c(C)[nH]n(-c3ccc(C)c(C)c3)c2=O)cc1 | -19% | 15% | 12% | ? | 3% | 15µM*
O=C(COc1ccccc1)OCC(=O)c1ccc(O)cc1O | . | 3% | 0% | 11% | -9% | ?
O=C(Nc1ccc(Cl)c(C(F)(F)F)c1)C1CCN(S(=O)(=O)c2cccc3nonc23)CC1 | -7% | . | . | . | . | 2%
COc1ccc(-c2onc(C)c2C)cc1S(=O)(=O)Nc1cccc(C#N)c1 | . | . | . | . | . | -19%
CC(/C=N/NC(=O)C(O)c1ccccc1)=C\c1ccccc1 (stereo not drawn) | 22% | ? | 7% | ? | ? | 13µM*

Bioassay records from PubChem BioAssay.
